Test results reported in PubChem BioAssay (NCATS).
Records with an inconclusive call do not appear. A number with no mark means an inactive call. The call rests on the fitted dose curve; in most records, active means well fitted inhibition curve with a large enough effect; inconclusive means small, poorly fitted or top-dose-only effect; inactive means flat fitted curve, though single readings scatter. Where a SMILES comes first, the peptide text is derived from it. Bridges are numbered along the chain shown (N, C = ends). [ ]: non-standard residue; d: D form. hArg = N=C(N)NCCCC[C@H](N)C(=O)O; Mpa = O=C(O)CCS

Test system: AA1029
Assay: qHTS profiling for inhibitors of Plasmodium falciparum proliferation (AID 504749);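 further: 0% = DMSO vehicle and full inhibition = artemisinin control; nearly all actives have a fitted effect of over 60% in size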
Details: P. falciparum in erythrocytes, SYBR Green DNA, 72 h; series mostly up to 28.7 µM; activity, negative = inhibition: at the top concentration
In short: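 Quantitative HTS: compounds pinned into medium, infected erythrocytes added (0.3% parasitemia, 2.5% hematocrit), 72 h culture at 37 C under 5% CO2. Saponin/Triton lysis with SYBR Green I, overnight RT, then fluorescence read.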

Compound | activity, negative = inhibition
NC(=O)[C@@H]1CSSCCC(=O)N[C@@H](CCCCN=C(N)N)C(=O)NCC(=O)N[C@@H](CC(=O)O)C(=O)N[C@@H](Cc2c[nH]c3ccccc23)C(=O)N2CCC[C@H]2C(=O)N1 ([Mpa][hArg]GDWPC-NH2; disulfide 1-7) | -1.57%
CCCCCCCCCCCCCCCCC(C(=O)O)C(O)(CC(=O)O)C(=O)O (centres undefined) | -3.96%
COC(=O)c1cccnc1 | -0.488%
NC(N)=NS(=O)(=O)c1ccc(N)cc1 | 0.794% [at 12.8 µM]
Cc1c(C)c2c(c(C)c1OC(=O)c1cccnc1)CC[C@@](C)(CCC[C@H](C)CCC[C@H](C)CCCC(C)C)O2 | 7.82%
NC(=O)c1ccc([N+](=O)[O-])cc1Cl | 1.33%
COc1ccc(C(=O)NCc2ccc(OCCN(C)C)cc2)cc1OC | 9.33%
CCS(=O)(=O)CCn1c([N+](=O)[O-])cnc1C | 0.812% [at 12.8 µM]
CC(=O)Nc1ccccc1 | 10.5%
O=C(O)CCC(=O)O | 5.63%
CC[N+](CC)(CC(=O)Nc1c(C)cccc1C)Cc1ccccc1 | 5.11%
NC(=O)CC[C@@H](N)C(=O)O | 16%
O=C(O)CNC(=O)c1ccccc1I | 9.72%
CN/C(=C\[N+](=O)[O-])NCCSCc1csc(CN(C)C)n1 | 6.55% [at 12.8 µM]
O=C(/C=C/c1ccccc1)OCc1ccccc1 | 13.9%
CCCCOC(=O)c1ccc(N)cc1 | 1.35%
CC(C)C[C@@H](N)C(=O)O | 9.27%
CC(C)(C)C(=O)OCOC(=O)[C@@H]1N2C(=O)[C@@H](NC(=O)[C@H](N)c3ccccc3)[C@H]2SC1(C)C | -1.3% [at 12.8 µM]
O=C(OOC(=O)c1ccccc1)c1ccccc1 | 11.3%
